Assays:
Experiment in all cases: PBM; 200 nM protein, PBS
Conditions in all cases: dsDNA, one strand shown
VENTX = target: T1, VENTX (Homo sapiens, UniProt O95231 78-163, R121Q)
T1 sequence: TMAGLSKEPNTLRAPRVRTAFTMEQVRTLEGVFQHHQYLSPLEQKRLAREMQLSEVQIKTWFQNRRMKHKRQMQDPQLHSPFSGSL

HOXA4 [1] = target: HOXA4 (Homo sapiens, UniProt Q00056 201-287, W262R)
HOXA7 [2] = target: HOXA7 (Homo sapiens, UniProt P31268 116-202)
HOXB6 [3] = target: HOXB6 (Homo sapiens, UniProt P17509 132-218, K202E)
HOXA4 [4] = target: HOXA4 (Homo sapiens, UniProt Q00056 201-287, R217L)
Sequence of HOXA4 (Homo sapiens, UniProt Q00056 201-287, R217L) (Q00056 201-287 R217L): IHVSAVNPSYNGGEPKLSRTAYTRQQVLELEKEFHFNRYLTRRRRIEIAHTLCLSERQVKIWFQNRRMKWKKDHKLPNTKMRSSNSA

HOXA4 [5] = target: HOXA4 (Homo sapiens, UniProt Q00056 201-287)
Sequence of HOXA4 (Homo sapiens, UniProt Q00056 201-287) (Q00056 201-287): as the sequence (Q00056 201-287 R217L) above, with L17R counted along it

VAX1 [6] = target: VAX1 (Homo sapiens, UniProt Q5SQQ9 86-172)
Sequence of VAX1 (Homo sapiens, UniProt Q5SQQ9 86-172) (Q5SQQ9 86-172): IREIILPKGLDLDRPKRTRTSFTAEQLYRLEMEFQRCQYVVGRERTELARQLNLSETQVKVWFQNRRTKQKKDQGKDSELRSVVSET

VAX1 [7] = target: VAX1 (Homo sapiens, UniProt Q5SQQ9 86-172, T142I)
Sequence of VAX1 (Homo sapiens, UniProt Q5SQQ9 86-172, T142I) (Q5SQQ9 86-172 T142I): as the sequence (Q5SQQ9 86-172) above, with T57I counted along it

HOXA7 [8] = target: HOXA7 (Homo sapiens, UniProt P31268 116-202, W177C)
Sequence of HOXA7 (Homo sapiens, UniProt P31268 116-202, W177C) (P31268 116-202 W177C): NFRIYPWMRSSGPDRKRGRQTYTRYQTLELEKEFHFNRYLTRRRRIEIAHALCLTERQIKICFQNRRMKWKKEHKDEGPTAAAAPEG

HOXA4 [9] = target: HOXA4 (Homo sapiens, UniProt Q00056 201-287, W262F)
Sequence of HOXA4 (Homo sapiens, UniProt Q00056 201-287, W262F) (Q00056 201-287 W262F): as the sequence (Q00056 201-287 R217L) above, with L17R, W62F counted along it

VAX1 [10] = target: VAX1 (Homo sapiens, UniProt Q5SQQ9 86-172, K157R)
Sequence of VAX1 (Homo sapiens, UniProt Q5SQQ9 86-172, K157R) (Q5SQQ9 86-172 K157R): as the sequence (Q5SQQ9 86-172) above, with K72R counted along it

HOXB6 [11] = target: HOXB6 (Homo sapiens, UniProt P17509 132-218)
Sequence of HOXB6 (Homo sapiens, UniProt P17509 132-218) (P17509 132-218): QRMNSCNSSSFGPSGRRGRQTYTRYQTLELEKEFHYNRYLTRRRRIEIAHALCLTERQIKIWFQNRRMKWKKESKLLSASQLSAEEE

ALX4 [12] = target: ALX4 (Homo sapiens, UniProt Q9H161 200-286)
Sequence of ALX4 (Homo sapiens, UniProt Q9H161 200-286) (Q9H161 200-286): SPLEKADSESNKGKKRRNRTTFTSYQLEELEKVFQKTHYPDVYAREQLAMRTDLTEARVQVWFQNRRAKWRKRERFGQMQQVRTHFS

PRRX1 [13] = target: PRRX1 (Homo sapiens, UniProt P54821 80-166, F113S)
Sequence of PRRX1 (Homo sapiens, UniProt P54821 80-166, F113S) (P54821 80-166 F113S): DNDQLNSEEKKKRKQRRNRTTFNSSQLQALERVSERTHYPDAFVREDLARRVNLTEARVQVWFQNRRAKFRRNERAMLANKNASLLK

ALX4 [14] = target: ALX4 (Homo sapiens, UniProt Q9H161 200-286, Q225E)
Sequence of ALX4 (Homo sapiens, UniProt Q9H161 200-286, Q225E) (Q9H161 200-286 Q225E): as the sequence (Q9H161 200-286) above, with Q26E counted along it

MSX2 [15] = target: MSX2 (Homo sapiens, UniProt P35548 130-214, R199I)
Sequence of MSX2 (Homo sapiens, UniProt P35548 130-214, R199I) (P35548 130-214 R199I): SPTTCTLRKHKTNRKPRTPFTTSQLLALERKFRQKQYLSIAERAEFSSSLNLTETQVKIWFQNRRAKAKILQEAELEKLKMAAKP

MSX2 [16] = target: MSX2 (Homo sapiens, UniProt P35548 130-214)
Sequence of MSX2 (Homo sapiens, UniProt P35548 130-214) (P35548 130-214): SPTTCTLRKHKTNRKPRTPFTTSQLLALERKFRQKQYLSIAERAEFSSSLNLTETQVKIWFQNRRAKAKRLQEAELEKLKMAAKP

MSX2 [17] = target: MSX2 (Homo sapiens, UniProt P35548 130-214, F161Y)
Sequence of MSX2 (Homo sapiens, UniProt P35548 130-214, F161Y) (P35548 130-214 F161Y): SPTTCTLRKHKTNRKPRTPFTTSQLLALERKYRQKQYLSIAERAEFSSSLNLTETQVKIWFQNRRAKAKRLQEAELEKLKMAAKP

PRRX1 [18] = target: PRRX1 (Homo sapiens, UniProt P54821 80-166)
Sequence of PRRX1 (Homo sapiens, UniProt P54821 80-166) (P54821 80-166): as the sequence (P54821 80-166 F113S) above, with S34F counted along it

HOXA2 = HOXA2 (Homo sapiens, UniProt O43364 129-215, R185T)
Sequence of HOXA2 (O43364 129-215 R185T): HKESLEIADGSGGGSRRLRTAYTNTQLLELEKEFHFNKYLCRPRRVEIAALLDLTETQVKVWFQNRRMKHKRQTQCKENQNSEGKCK

Sequence of HOXB6 (Homo sapiens, UniProt P17509 132-218, K202E) (P17509 132-218 K202E): as the sequence (P17509 132-218) above, with K71E counted along it
Sequence of HOXA4 (Homo sapiens, UniProt Q00056 201-287, W262R) (Q00056 201-287 W262R): as the sequence (Q00056 201-287 R217L) above, with L17R, W62R counted along it
Sequence of HOXA7 (Homo sapiens, UniProt P31268 116-202) (P31268 116-202): as the sequence (P31268 116-202 W177C) above, with C62W counted along it

Sequence | binding signal (VENTX) | binding signal (HOXA4 [1]) | binding signal (HOXA7 [2]) | binding signal (HOXB6 [3]) | binding signal (HOXA4 [4]) | binding signal (HOXA4 [5]) | binding signal (VAX1 [6]) | binding signal (VAX1 [7]) | binding signal (HOXA7 [8]) | binding signal (HOXA4 [9]) | binding signal (VAX1 [10]) | binding signal (HOXB6 [11]) | binding signal (ALX4 [12]) | binding signal (PRRX1 [13]) | binding signal (ALX4 [14]) | binding signal (MSX2 [15]) | binding signal (MSX2 [16]) | binding signal (MSX2 [17]) | binding signal (PRRX1 [18]) | binding signal (HOXA2)
ATTAATAG | 11.7 upbm affinity estimate (log intensity, higher = more binding, comparable within an allelic series) | 10.6 upbm affinity estimate (log intensity, higher = more binding, comparable within an allelic series) | 11.6 upbm affinity estimate (log intensity, higher = more binding, comparable within an allelic series) | 10.1 upbm affinity estimate (log intensity, higher = more binding, comparable within an allelic series) | 12 upbm affinity estimate (log intensity, higher = more binding, comparable within an allelic series) | 13.6 upbm affinity estimate (log intensity, higher = more binding, comparable within an allelic series) | 12.6 upbm affinity estimate (log intensity, higher = more binding, comparable within an allelic series) | 12.5 upbm affinity estimate (log intensity, higher = more binding, comparable within an allelic series) | 9.03 upbm affinity estimate (log intensity, higher = more binding, comparable within an allelic series) | 11.3 upbm affinity estimate (log intensity, higher = more binding, comparable within an allelic series) | 12.4 upbm affinity estimate (log intensity, higher = more binding, comparable within an allelic series) | 12 upbm affinity estimate (log intensity, higher = more binding, comparable within an allelic series) |  |  |  |  |  |  |  | 
ATAATTGA |  | 10.6 upbm affinity estimate (log intensity, higher = more binding, comparable within an allelic series) | 11.2 upbm affinity estimate (log intensity, higher = more binding, comparable within an allelic series) | 10 upbm affinity estimate (log intensity, higher = more binding, comparable within an allelic series) | 12 upbm affinity estimate (log intensity, higher = more binding, comparable within an allelic series) | 13.7 upbm affinity estimate (log intensity, higher = more binding, comparable within an allelic series) |  |  | 8.94 upbm affinity estimate (log intensity, higher = more binding, comparable within an allelic series) | 11.3 upbm affinity estimate (log intensity, higher = more binding, comparable within an allelic series) |  | 11.7 upbm affinity estimate (log intensity, higher = more binding, comparable within an allelic series) | 14 upbm affinity estimate (log intensity, higher = more binding, comparable within an allelic series) | 11.5 upbm affinity estimate (log intensity, higher = more binding, comparable within an allelic series) | 13.3 upbm affinity estimate (log intensity, higher = more binding, comparable within an allelic series) | 12.8 upbm affinity estimate (log intensity, higher = more binding, comparable within an allelic series) | 13.8 upbm affinity estimate (log intensity, higher = more binding, comparable within an allelic series) | 13.5 upbm affinity estimate (log intensity, higher = more binding, comparable within an allelic series) | 13.5 upbm affinity estimate (log intensity, higher = more binding, comparable within an allelic series) | 
ACTAATTA | 12.8 upbm affinity estimate (log intensity, higher = more binding, comparable within an allelic series) | 10.9 upbm affinity estimate (log intensity, higher = more binding, comparable within an allelic series) | 12.1 upbm affinity estimate (log intensity, higher = more binding, comparable within an allelic series) | 10.2 upbm affinity estimate (log intensity, higher = more binding, comparable within an allelic series) | 12.9 upbm affinity estimate (log intensity, higher = more binding, comparable within an allelic series) | 14.2 upbm affinity estimate (log intensity, higher = more binding, comparable within an allelic series) | 14 upbm affinity estimate (log intensity, higher = more binding, comparable within an allelic series) | 14.1 upbm affinity estimate (log intensity, higher = more binding, comparable within an allelic series) | 8.93 upbm affinity estimate (log intensity, higher = more binding, comparable within an allelic series) | 12.8 upbm affinity estimate (log intensity, higher = more binding, comparable within an allelic series) | 14.2 upbm affinity estimate (log intensity, higher = more binding, comparable within an allelic series) | 12.4 upbm affinity estimate (log intensity, higher = more binding, comparable within an allelic series) | 14.4 upbm affinity estimate (log intensity, higher = more binding, comparable within an allelic series) | 12 upbm affinity estimate (log intensity, higher = more binding, comparable within an allelic series) | 14.3 upbm affinity estimate (log intensity, higher = more binding, comparable within an allelic series) | 13.5 upbm affinity estimate (log intensity, higher = more binding, comparable within an allelic series) | 14.1 upbm affinity estimate (log intensity, higher = more binding, comparable within an allelic series) | 13.8 upbm affinity estimate (log intensity, higher = more binding, comparable within an allelic series) | 13.7 upbm affinity estimate (log intensity, higher = more binding, comparable within an allelic series) | 14 upbm affinity estimate (log intensity, higher = more binding, comparable within an allelic series)
CAATTAAC | 12.2 upbm affinity estimate (log intensity, higher = more binding, comparable within an allelic series) | 10.6 upbm affinity estimate (log intensity, higher = more binding, comparable within an allelic series) | 11.5 upbm affinity estimate (log intensity, higher = more binding, comparable within an allelic series) | 9.99 upbm affinity estimate (log intensity, higher = more binding, comparable within an allelic series) | 12.4 upbm affinity estimate (log intensity, higher = more binding, comparable within an allelic series) | 13.9 upbm affinity estimate (log intensity, higher = more binding, comparable within an allelic series) | 13 upbm affinity estimate (log intensity, higher = more binding, comparable within an allelic series) | 12.8 upbm affinity estimate (log intensity, higher = more binding, comparable within an allelic series) | 8.75 upbm affinity estimate (log intensity, higher = more binding, comparable within an allelic series) | 11.6 upbm affinity estimate (log intensity, higher = more binding, comparable within an allelic series) | 13 upbm affinity estimate (log intensity, higher = more binding, comparable within an allelic series) | 12 upbm affinity estimate (log intensity, higher = more binding, comparable within an allelic series) | 14 upbm affinity estimate (log intensity, higher = more binding, comparable within an allelic series) | 11.3 upbm affinity estimate (log intensity, higher = more binding, comparable within an allelic series) | 13.5 upbm affinity estimate (log intensity, higher = more binding, comparable within an allelic series) | 13.1 upbm affinity estimate (log intensity, higher = more binding, comparable within an allelic series) | 14 upbm affinity estimate (log intensity, higher = more binding, comparable within an allelic series) | 13.6 upbm affinity estimate (log intensity, higher = more binding, comparable within an allelic series) | 13.4 upbm affinity estimate (log intensity, higher = more binding, comparable within an allelic series) | 13.1 upbm affinity estimate (log intensity, higher = more binding, comparable within an allelic series)
ATCAATTA | 12.3 upbm affinity estimate (log intensity, higher = more binding, comparable within an allelic series) | 10.7 upbm affinity estimate (log intensity, higher = more binding, comparable within an allelic series) | 11.7 upbm affinity estimate (log intensity, higher = more binding, comparable within an allelic series) | 10.1 upbm affinity estimate (log intensity, higher = more binding, comparable within an allelic series) | 12.6 upbm affinity estimate (log intensity, higher = more binding, comparable within an allelic series) | 14.1 upbm affinity estimate (log intensity, higher = more binding, comparable within an allelic series) | 13.3 upbm affinity estimate (log intensity, higher = more binding, comparable within an allelic series) | 12.9 upbm affinity estimate (log intensity, higher = more binding, comparable within an allelic series) | 8.98 upbm affinity estimate (log intensity, higher = more binding, comparable within an allelic series) | 11.9 upbm affinity estimate (log intensity, higher = more binding, comparable within an allelic series) | 13.1 upbm affinity estimate (log intensity, higher = more binding, comparable within an allelic series) | 12.1 upbm affinity estimate (log intensity, higher = more binding, comparable within an allelic series) | 14.2 upbm affinity estimate (log intensity, higher = more binding, comparable within an allelic series) | 11.4 upbm affinity estimate (log intensity, higher = more binding, comparable within an allelic series) | 13.7 upbm affinity estimate (log intensity, higher = more binding, comparable within an allelic series) | 13.1 upbm affinity estimate (log intensity, higher = more binding, comparable within an allelic series) | 14 upbm affinity estimate (log intensity, higher = more binding, comparable within an allelic series) | 13.7 upbm affinity estimate (log intensity, higher = more binding, comparable within an allelic series) | 13.6 upbm affinity estimate (log intensity, higher = more binding, comparable within an allelic series) | 13.3 upbm affinity estimate (log intensity, higher = more binding, comparable within an allelic series)
TCAATTAA | 12 upbm affinity estimate (log intensity, higher = more binding, comparable within an allelic series) | 10.7 upbm affinity estimate (log intensity, higher = more binding, comparable within an allelic series) | 11.5 upbm affinity estimate (log intensity, higher = more binding, comparable within an allelic series) | 9.94 upbm affinity estimate (log intensity, higher = more binding, comparable within an allelic series) | 12.4 upbm affinity estimate (log intensity, higher = more binding, comparable within an allelic series) | 13.9 upbm affinity estimate (log intensity, higher = more binding, comparable within an allelic series) | 13.3 upbm affinity estimate (log intensity, higher = more binding, comparable within an allelic series) | 13.1 upbm affinity estimate (log intensity, higher = more binding, comparable within an allelic series) | 8.86 upbm affinity estimate (log intensity, higher = more binding, comparable within an allelic series) | 11.8 upbm affinity estimate (log intensity, higher = more binding, comparable within an allelic series) | 13 upbm affinity estimate (log intensity, higher = more binding, comparable within an allelic series) | 11.9 upbm affinity estimate (log intensity, higher = more binding, comparable within an allelic series) | 14.1 upbm affinity estimate (log intensity, higher = more binding, comparable within an allelic series) | 11.3 upbm affinity estimate (log intensity, higher = more binding, comparable within an allelic series) | 13.8 upbm affinity estimate (log intensity, higher = more binding, comparable within an allelic series) | 12.8 upbm affinity estimate (log intensity, higher = more binding, comparable within an allelic series) | 13.9 upbm affinity estimate (log intensity, higher = more binding, comparable within an allelic series) | 13.5 upbm affinity estimate (log intensity, higher = more binding, comparable within an allelic series) | 13.5 upbm affinity estimate (log intensity, higher = more binding, comparable within an allelic series) | 13.1 upbm affinity estimate (log intensity, higher = more binding, comparable within an allelic series)
GTCAATTA | 11.7 upbm affinity estimate (log intensity, higher = more binding, comparable within an allelic series) | 10.5 upbm affinity estimate (log intensity, higher = more binding, comparable within an allelic series) |  | 9.73 upbm affinity estimate (log intensity, higher = more binding, comparable within an allelic series) | 12.1 upbm affinity estimate (log intensity, higher = more binding, comparable within an allelic series) | 13.8 upbm affinity estimate (log intensity, higher = more binding, comparable within an allelic series) | 13.3 upbm affinity estimate (log intensity, higher = more binding, comparable within an allelic series) | 13.1 upbm affinity estimate (log intensity, higher = more binding, comparable within an allelic series) |  | 11.3 upbm affinity estimate (log intensity, higher = more binding, comparable within an allelic series) | 13.2 upbm affinity estimate (log intensity, higher = more binding, comparable within an allelic series) | 11.7 upbm affinity estimate (log intensity, higher = more binding, comparable within an allelic series) | 13.9 upbm affinity estimate (log intensity, higher = more binding, comparable within an allelic series) | 11 upbm affinity estimate (log intensity, higher = more binding, comparable within an allelic series) | 13.4 upbm affinity estimate (log intensity, higher = more binding, comparable within an allelic series) | 12.6 upbm affinity estimate (log intensity, higher = more binding, comparable within an allelic series) | 13.8 upbm affinity estimate (log intensity, higher = more binding, comparable within an allelic series) | 13.4 upbm affinity estimate (log intensity, higher = more binding, comparable within an allelic series) | 13.3 upbm affinity estimate (log intensity, higher = more binding, comparable within an allelic series) | 12.9 upbm affinity estimate (log intensity, higher = more binding, comparable within an allelic series)
CAATTACC | 11.7 upbm affinity estimate (log intensity, higher = more binding, comparable within an allelic series) |  | 11.4 upbm affinity estimate (log intensity, higher = more binding, comparable within an allelic series) | 9.82 upbm affinity estimate (log intensity, higher = more binding, comparable within an allelic series) | 11.9 upbm affinity estimate (log intensity, higher = more binding, comparable within an allelic series) |  | 12.8 upbm affinity estimate (log intensity, higher = more binding, comparable within an allelic series) | 12.5 upbm affinity estimate (log intensity, higher = more binding, comparable within an allelic series) | 8.84 upbm affinity estimate (log intensity, higher = more binding, comparable within an allelic series) |  | 12.5 upbm affinity estimate (log intensity, higher = more binding, comparable within an allelic series) | 11.8 upbm affinity estimate (log intensity, higher = more binding, comparable within an allelic series) | 13.9 upbm affinity estimate (log intensity, higher = more binding, comparable within an allelic series) | 10.9 upbm affinity estimate (log intensity, higher = more binding, comparable within an allelic series) | 12.9 upbm affinity estimate (log intensity, higher = more binding, comparable within an allelic series) | 12.7 upbm affinity estimate (log intensity, higher = more binding, comparable within an allelic series) | 13.8 upbm affinity estimate (log intensity, higher = more binding, comparable within an allelic series) | 13.5 upbm affinity estimate (log intensity, higher = more binding, comparable within an allelic series) | 13.3 upbm affinity estimate (log intensity, higher = more binding, comparable within an allelic series) | 12.6 upbm affinity estimate (log intensity, higher = more binding, comparable within an allelic series)

Reference: paper PMC11006913
